From the supplement of paper PMC11732987, “Enantioselective OTUD7B fragment discovery through chemoproteomics screening and high-throughput optimisation” (Communications Chemistry, 2025)

Tests used:
Test in all cases: log2 ratio of Biotin-Ahx-Ub-VS probe labelling (fragment/DMSO); higher = less target engagement (more negative = stronger competition), active = hit call of the paper (q ≤ 0.05, log2 ratio ≤ -1)
Settings in all cases: compound concentration: 200 uM; treatment time: 3 h
[1] = target: T1, USP19 (UniProt O94966)
T1 sequence (whole entry): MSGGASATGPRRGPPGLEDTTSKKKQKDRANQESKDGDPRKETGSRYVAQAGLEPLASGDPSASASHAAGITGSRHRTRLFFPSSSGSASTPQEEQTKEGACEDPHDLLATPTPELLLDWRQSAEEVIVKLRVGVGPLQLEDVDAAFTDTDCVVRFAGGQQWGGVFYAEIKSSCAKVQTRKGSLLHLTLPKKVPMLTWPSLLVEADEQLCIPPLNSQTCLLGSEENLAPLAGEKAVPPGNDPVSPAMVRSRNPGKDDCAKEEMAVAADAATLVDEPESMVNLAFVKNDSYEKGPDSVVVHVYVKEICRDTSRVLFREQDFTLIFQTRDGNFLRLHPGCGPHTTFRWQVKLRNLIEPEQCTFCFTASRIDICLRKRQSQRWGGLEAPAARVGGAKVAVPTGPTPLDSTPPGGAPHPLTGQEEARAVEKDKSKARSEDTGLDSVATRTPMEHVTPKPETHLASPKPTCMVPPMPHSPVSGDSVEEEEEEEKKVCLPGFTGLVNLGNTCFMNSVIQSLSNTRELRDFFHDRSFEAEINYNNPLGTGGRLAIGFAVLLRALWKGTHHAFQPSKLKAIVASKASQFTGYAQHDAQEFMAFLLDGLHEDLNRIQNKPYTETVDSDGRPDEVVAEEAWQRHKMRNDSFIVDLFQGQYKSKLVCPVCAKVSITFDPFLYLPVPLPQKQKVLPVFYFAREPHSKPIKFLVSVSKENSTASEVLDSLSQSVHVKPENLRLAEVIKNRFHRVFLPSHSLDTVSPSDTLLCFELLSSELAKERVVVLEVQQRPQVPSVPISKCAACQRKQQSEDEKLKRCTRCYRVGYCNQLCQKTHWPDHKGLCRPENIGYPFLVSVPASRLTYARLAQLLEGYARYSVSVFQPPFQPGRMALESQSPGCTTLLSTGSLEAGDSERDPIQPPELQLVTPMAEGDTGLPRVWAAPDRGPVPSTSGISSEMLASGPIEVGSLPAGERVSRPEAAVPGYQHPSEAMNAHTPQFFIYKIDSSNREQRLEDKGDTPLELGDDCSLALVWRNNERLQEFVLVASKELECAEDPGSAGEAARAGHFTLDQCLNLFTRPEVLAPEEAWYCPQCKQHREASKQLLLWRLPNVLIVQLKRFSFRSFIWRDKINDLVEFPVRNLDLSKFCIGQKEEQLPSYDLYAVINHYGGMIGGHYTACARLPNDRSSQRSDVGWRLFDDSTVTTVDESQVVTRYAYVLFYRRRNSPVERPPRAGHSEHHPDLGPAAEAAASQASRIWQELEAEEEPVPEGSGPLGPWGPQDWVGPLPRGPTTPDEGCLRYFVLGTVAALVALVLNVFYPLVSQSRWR
Summary of the method: (§1)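 Each value is an average log2 ratio of fragment to vehicle, tested by unpaired t-test. The underlying Spectronaut label-free quantities were global-median-normalised, and only proteins with ≥2 unique peptides were included. Triplicate HEK293T lysate samples (495 µg) were exposed to fragment at 200 µM or vehicle for 3 h, then to Biotin-Ahx-Ub-VS at 0.5 µM final for 1 h, before NeutrAvidin enrichment of labelled DUBs, LysC and trypsin digestion, and diaPASEF LC-MS/MS.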

[2] = target: T2, USP22 (UniProt Q9UPT9)
T2 sequence (whole entry): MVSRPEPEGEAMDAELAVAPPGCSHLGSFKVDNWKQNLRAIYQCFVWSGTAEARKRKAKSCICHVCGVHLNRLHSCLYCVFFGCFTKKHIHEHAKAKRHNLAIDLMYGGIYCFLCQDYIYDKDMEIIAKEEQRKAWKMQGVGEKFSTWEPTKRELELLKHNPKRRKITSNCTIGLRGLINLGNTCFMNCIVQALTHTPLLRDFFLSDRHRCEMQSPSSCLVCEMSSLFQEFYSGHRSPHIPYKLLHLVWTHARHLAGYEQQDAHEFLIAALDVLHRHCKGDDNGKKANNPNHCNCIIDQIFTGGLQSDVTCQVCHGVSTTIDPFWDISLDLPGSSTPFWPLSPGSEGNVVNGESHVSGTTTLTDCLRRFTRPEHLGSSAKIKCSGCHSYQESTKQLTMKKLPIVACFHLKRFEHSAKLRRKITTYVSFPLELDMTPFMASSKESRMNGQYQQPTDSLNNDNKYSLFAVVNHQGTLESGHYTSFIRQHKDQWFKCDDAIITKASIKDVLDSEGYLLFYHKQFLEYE
Summary of the method: as §1

[3] = target: USP24 (UniProt Q9UPU5)
USP24, sequence (Q9UPU5 whole entry): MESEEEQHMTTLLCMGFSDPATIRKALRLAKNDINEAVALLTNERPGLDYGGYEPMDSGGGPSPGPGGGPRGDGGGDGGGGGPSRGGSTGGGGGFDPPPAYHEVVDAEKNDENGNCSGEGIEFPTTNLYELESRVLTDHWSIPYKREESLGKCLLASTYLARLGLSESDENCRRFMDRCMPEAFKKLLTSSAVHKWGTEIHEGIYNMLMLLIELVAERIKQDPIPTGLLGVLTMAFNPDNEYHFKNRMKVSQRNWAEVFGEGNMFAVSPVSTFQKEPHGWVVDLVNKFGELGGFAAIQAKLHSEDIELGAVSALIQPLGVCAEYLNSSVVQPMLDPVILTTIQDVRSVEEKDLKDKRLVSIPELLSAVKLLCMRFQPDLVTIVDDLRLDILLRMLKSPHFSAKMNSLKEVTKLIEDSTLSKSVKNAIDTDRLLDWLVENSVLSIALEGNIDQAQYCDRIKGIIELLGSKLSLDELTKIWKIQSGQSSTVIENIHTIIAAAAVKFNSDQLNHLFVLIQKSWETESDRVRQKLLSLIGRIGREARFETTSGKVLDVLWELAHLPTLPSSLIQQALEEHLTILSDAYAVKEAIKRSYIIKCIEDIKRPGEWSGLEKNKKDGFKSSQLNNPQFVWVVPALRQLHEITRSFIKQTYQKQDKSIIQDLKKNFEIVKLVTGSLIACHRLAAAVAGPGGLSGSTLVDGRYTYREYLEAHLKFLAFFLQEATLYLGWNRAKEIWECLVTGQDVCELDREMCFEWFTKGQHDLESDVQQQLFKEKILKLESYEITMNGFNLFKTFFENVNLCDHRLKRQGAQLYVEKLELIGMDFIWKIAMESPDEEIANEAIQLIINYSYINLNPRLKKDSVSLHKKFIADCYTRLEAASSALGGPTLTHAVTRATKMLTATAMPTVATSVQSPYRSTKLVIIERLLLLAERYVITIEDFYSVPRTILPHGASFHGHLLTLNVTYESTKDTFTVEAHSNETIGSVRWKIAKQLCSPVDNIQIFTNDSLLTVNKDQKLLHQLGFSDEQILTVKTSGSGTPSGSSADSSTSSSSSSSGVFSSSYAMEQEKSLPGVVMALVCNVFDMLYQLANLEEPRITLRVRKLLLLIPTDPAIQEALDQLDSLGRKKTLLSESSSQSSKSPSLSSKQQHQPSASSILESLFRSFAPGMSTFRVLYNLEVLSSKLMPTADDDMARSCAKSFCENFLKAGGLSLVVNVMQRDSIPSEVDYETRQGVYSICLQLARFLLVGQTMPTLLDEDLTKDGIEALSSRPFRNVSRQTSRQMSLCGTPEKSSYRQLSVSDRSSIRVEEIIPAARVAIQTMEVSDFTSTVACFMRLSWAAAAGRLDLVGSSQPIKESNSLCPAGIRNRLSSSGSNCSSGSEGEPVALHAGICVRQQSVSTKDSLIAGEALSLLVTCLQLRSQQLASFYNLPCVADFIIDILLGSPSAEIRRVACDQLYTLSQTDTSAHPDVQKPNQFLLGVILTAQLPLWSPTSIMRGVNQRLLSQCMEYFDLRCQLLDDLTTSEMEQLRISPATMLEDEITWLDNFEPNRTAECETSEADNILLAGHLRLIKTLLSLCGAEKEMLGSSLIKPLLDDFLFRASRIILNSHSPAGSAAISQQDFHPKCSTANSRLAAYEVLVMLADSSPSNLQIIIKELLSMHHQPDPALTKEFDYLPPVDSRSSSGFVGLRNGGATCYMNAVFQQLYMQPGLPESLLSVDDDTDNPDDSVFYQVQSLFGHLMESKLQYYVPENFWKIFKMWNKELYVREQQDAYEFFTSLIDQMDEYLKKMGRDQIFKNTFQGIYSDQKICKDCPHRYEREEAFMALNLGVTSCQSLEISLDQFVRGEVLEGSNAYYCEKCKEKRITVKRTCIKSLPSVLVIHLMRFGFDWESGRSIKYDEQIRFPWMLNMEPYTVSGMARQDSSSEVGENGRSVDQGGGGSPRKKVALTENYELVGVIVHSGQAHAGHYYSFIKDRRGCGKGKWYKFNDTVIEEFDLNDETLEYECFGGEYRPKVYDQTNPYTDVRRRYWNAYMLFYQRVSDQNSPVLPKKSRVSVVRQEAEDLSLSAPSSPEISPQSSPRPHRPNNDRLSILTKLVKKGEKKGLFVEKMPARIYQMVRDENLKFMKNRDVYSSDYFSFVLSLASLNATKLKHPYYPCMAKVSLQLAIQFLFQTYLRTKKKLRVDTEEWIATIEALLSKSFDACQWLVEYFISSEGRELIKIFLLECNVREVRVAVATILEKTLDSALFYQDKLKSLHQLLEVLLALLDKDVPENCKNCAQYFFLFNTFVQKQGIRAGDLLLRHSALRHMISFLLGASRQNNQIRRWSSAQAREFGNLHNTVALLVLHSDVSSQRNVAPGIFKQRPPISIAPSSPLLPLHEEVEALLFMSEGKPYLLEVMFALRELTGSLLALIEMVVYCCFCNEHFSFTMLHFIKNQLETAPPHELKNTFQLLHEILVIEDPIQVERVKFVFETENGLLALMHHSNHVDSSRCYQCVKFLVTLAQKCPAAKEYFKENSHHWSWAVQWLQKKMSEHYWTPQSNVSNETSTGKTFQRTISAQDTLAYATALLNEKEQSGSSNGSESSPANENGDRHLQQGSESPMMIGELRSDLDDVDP
Summary of the method: as §1

[4] = target: T3, USP25 (UniProt Q9UHP3)
T3 sequence (whole entry): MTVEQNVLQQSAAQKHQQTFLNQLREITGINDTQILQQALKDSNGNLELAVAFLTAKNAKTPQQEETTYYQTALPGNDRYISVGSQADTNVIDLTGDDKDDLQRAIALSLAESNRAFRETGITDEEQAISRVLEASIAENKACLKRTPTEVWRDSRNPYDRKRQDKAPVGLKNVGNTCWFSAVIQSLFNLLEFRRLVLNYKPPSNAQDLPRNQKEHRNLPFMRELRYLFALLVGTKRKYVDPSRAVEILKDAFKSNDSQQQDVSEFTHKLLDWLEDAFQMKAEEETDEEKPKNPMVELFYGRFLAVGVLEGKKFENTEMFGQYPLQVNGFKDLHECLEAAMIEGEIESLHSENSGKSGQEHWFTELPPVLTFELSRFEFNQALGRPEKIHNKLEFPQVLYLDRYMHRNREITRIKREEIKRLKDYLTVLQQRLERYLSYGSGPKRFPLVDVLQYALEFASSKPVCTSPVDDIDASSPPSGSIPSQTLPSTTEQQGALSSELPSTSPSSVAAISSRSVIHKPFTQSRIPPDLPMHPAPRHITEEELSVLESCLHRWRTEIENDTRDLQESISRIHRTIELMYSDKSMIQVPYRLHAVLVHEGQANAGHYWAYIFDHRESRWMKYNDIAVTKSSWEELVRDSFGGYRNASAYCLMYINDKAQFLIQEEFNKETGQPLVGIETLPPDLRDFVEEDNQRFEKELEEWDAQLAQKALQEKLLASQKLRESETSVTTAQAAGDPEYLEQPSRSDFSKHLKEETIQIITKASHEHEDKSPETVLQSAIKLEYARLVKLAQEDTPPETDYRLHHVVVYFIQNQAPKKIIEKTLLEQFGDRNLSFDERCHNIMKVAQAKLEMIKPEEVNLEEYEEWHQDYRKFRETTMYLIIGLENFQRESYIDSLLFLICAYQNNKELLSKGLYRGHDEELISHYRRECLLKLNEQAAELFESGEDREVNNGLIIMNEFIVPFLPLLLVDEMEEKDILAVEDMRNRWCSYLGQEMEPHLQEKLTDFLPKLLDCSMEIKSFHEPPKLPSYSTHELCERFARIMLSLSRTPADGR
Summary of the method: as §1

[5] = target: T4, USP28 (UniProt Q96RU2)
T4 sequence (whole entry): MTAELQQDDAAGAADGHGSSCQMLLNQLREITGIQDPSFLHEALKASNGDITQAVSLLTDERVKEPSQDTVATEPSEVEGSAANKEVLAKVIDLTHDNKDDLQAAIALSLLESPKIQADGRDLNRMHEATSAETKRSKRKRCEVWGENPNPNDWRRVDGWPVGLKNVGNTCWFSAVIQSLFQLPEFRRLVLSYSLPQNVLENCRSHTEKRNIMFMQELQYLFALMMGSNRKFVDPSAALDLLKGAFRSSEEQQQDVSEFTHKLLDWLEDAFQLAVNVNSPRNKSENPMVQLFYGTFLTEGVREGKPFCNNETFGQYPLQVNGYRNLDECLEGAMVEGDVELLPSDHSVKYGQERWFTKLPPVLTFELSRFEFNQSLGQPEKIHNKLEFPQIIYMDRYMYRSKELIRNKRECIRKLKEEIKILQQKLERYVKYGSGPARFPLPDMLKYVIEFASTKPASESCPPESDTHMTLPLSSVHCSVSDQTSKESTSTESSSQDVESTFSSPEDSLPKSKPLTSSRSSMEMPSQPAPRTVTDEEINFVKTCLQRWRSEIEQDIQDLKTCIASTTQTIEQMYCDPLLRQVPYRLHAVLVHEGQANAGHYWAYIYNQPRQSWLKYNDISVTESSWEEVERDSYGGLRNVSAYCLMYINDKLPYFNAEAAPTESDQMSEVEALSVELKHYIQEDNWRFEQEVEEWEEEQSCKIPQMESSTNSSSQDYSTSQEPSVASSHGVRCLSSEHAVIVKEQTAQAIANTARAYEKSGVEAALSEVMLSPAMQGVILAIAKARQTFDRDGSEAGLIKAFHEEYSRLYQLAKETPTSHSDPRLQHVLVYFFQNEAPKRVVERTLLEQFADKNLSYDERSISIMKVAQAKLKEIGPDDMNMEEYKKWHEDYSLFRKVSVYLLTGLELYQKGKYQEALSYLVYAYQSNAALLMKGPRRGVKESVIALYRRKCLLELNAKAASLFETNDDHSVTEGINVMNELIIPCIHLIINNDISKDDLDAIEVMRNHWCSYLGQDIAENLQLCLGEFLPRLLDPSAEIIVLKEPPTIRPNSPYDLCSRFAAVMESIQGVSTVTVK
Summary of the method: as §1

Measured: log2 ratio of Biotin-Ahx-Ub-VS probe labelling

Cc1ccc(C(=O)NCCNC(=O)CCl)cc1
inactive: [1] -0.26 | [2] -0.00216 | [3] -0.352 | [4] -0.498 | [5] -0.493
